Experimental data as given in PubChem BioAssay (EPA / NIEHS).
Inconclusive results are not listed. Activity calls are given as the source filed them. Rule for the calls, unless noted: active = hit-call score of the fitted dose curve at least 0.9, where 1 is the maximum; inactive = score below 0.9.

Assays:
[1] = biological target: Paired box protein Pax-6 (Homo sapiens) (UniProt P26367); test: ATG_Pax6_CIS: Attagene CIS-FACTORIAL HepG2 Assay for human Paired Box 6 (PAX6) (AID 2282956); conditions: HepG2 CIS-FACTORIAL PAX6 reporter transcription, RNA readout; actives raise or lower the signal
Method in brief: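 Multiplexed cis-reporter HepG2 system; 24 h treatment; reporter mRNA read by RT-PCR/CE fluorescence; bidirectional fit vs DMSO.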

[2] = ATG_PXRE_CIS: Attagene CIS-FACTORIAL HepG2 Assay for human Pregnane X Receptor Element (PXRE) (AID 2282957); conditions: HepG2 Attagene CIS-FACTORIAL PXRE reporter, mRNA; actives raise or lower the signal
Method in brief: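 HepG2 cells transiently transfected with cis-element-driven multiplexed reporter units; after 24 h chemical exposure, reporter mRNA measured by RT-PCR, 6-FAM labelling, HpaI digestion and capillary electrophoresis. Bidirectional fitting relative to DMSO.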

[3] = ATG_PPRE_CIS: Attagene CIS-FACTORIAL HepG2 Assay for human Peroxisome Proliferator-activated Response Element (PPRE) (AID 2282958); conditions: HepG2 PPRE cis-element reporter, Attagene transcription factor profiling; actives raise or lower the signal
Method in brief: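 HepG2 cells transiently transfected with multiplexed cis-element reporter units measure endogenous transcription factor activity. After 24 h compound exposure, reporter mRNA is quantified by RT-PCR, 6-FAM labeling, HpaI digestion and capillary electrophoresis; bidirectional fits are made against DMSO baseline.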

[4] = ATG_RORE_CIS: Attagene CIS-FACTORIAL HepG2 Assay for human RAR-related Orphan Receptor Element (RORE) (AID 2282959); conditions: HepG2 Attagene cis-factorial RORE reporter, mRNA; actives raise or lower the signal
Method in brief: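 HepG2 cells transiently transfected with multiple cis-element reporter transcription units, exposed to chemical for 24 h. Reporter mRNA quantified by RT-PCR, 6-FAM primer-extension labeling, HpaI digestion and capillary electrophoresis; bidirectional fit versus DMSO baseline.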

[5] = ATG_Sox_CIS: Attagene CIS-FACTORIAL HepG2 Assay for human SRY-box transcription factor (SOX) (AID 2282960); conditions: HepG2 Attagene cis-factorial SOX reporter, mRNA; actives raise or lower the signal
Method in brief: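 HepG2 cells transiently transfected with cis-element-driven multiple reporter transcription units, dosed 24 h; reporter mRNA measured by RT-PCR, FAM labelling, HpaI digestion and capillary electrophoresis. Bidirectional fit versus DMSO baseline.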

[6] = biological target: Transcription factor Sp1 (Homo sapiens) (UniProt P08047); test: ATG_Sp1_CIS: Attagene CIS-FACTORIAL HepG2 Assay for human Specificity Protein 1 (Sp1) (AID 2282961); conditions: HepG2 Sp1 cis-reporter transcription, actives raise or lower the signal
Method in brief: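 HepG2 cells transiently transfected with multiple reporter transcription units driven by cis-regulatory elements; Sp1-responsive reporter mRNA measured 24 h after dosing by RT-PCR and capillary electrophoresis fluorescence, fitted bidirectionally against DMSO baseline.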

[7] = ATG_SREBP_CIS: Attagene CIS-FACTORIAL HepG2 Assay for human Sterol Regulatory Element Binding (SREBP) (AID 2282962); conditions: HepG2 Attagene cis-factorial SREBP reporter, mRNA; actives raise or lower the signal
Method in brief: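 mRNA induction of transfected cis-promoter reporters in HepG2 cells, 24 h post-dose. Detection: RT-PCR with 6-FAM-labelled products, HpaI digest, capillary electrophoresis. DMSO served as negative control and baseline.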

[8] = biological target: Signal transducer and activator of transcription 3 (Homo sapiens) (UniProt P40763); test: ATG_STAT3_CIS: Attagene CIS-FACTORIAL HepG2 Assay for human Signal Transducer and Activator of Transcription 3 (STAT3) (AID 2282963); conditions: HepG2, Attagene cis-factorial STAT3 reporter transcription; actives raise or lower the signal
Method in brief: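 Endogenous STAT3-responsive cis-element activity was read in transiently transfected HepG2 cells after 24 h treatment. Reporter transcripts were quantified via RT-PCR and capillary electrophoresis, with DMSO as negative control and bidirectional curve fitting.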

[9] = ATG_TA_CIS: Attagene CIS-FACTORIAL HepG2 Assay for human TA Basal Promoter (AID 2282964); conditions: HepG2 Attagene CIS-factorial TA basal promoter reporter; actives raise or lower the signal
Method in brief: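 Background-control readout: TA basal promoter reporter mRNA, fitted in both directions relative to DMSO. Measured by RT-PCR and capillary electrophoresis 24 hours after treating HepG2 human liver cells transiently carrying multiplexed cis-regulated reporter constructs.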

[10] = ATG_TCF_b_cat_CIS: Attagene CIS-FACTORIAL HepG2 Assay for human T-Cell-Factor with beta-catenin (TCF/b-cat) (AID 2282965); conditions: HepG2 TCF/beta-catenin cis-reporter transcription, actives raise or lower the signal
Method in brief: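 Measured: reporter mRNA in HepG2 transiently transfected with cis-promoter reporter units, 24 h after chemical addition. Fitting was bidirectional, DMSO as negative control.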

[11] = ATG_TAL_CIS: Attagene CIS-FACTORIAL HepG2 Assay for human TAL Basal Promoter (AID 2282966); conditions: HepG2 Attagene cis-factorial TAL promoter reporter; actives raise or lower the signal;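 note: background control endpoint measuring basal TAL promoter reporter mRNA not a specific factor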
Method in brief: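 HepG2 cells transiently transfected with multiplexed cis-promoter reporter units, dosed 24 h. Reporter mRNA quantified by RT-PCR, 6-FAM labelling, HpaI digestion and capillary electrophoresis; TAL basal promoter serves as background control, fitted bidirectionally versus DMSO.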

[12] = ATG_TGFb_CIS: Attagene CIS-FACTORIAL HepG2 Assay for human Transforming Growth Factor (TGF) (AID 2282967); conditions: HepG2 Attagene CIS TGFb reporter, mRNA transcription; actives raise or lower the signal
Method in brief: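 Endogenous TGFB1-linked transcription factor activity read as reporter mRNA via RT-PCR and capillary electrophoresis, 24 h after dosing transiently transfected HepG2 cells. Gain or loss of signal fitted relative to DMSO.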

[13] = ATG_VDRE_CIS: Attagene CIS-FACTORIAL HepG2 Assay for human Vitamin D Receptor Element (VDRE) (AID 2282968); conditions: HepG2 VDRE cis-reporter transcription, actives raise or lower the signal
Method in brief: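 Reporter mRNA induction, quantified by capillary electrophoresis of fluorescently labelled RT-PCR products, was read 24 h after dosing HepG2 cells carrying transiently transfected cis-regulated reporter units; gain or loss relative to DMSO.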

[14] = biological target: Estrogen receptor (Homo sapiens) (UniProt P03372); test: ATG_ERa_TRANS: Attagene TRANS-FACTORIAL HepG2 Assay for human Estrogen Receptor alpha (ERa) (AID 2282970; active = hit-call score of the fitted dose curve at least 0.9, where 1 is the maximum); conditions: HepG2 Attagene TRANS ERa GAL4 reporter, mRNA
Method in brief: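 HepG2 cells transiently transfected with multiplexed GAL4-UAS reporter units read out chimeric NR-Gal4 activity. After 24 h compound exposure, reporter mRNA was quantified by RT-PCR, 6-FAM labeling, HpaI digestion and capillary electrophoresis, relative to DMSO.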

[15] = biological target: X-box-binding protein 1 (Homo sapiens) (UniProt P17861); test: ATG_Xbp1_CIS: Attagene CIS-FACTORIAL HepG2 Assay for human X-box Binding Protein 1 (XBP1) (AID 2282972); conditions: HepG2 XBP1 cis-element reporter, Attagene multiplex; actives raise or lower the signal
Method in brief: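 Fluorescence-labelled cDNA fragments from reporter transcripts, separated by capillary electrophoresis, give the signal. Source: HepG2 cells transfected with promoter-driven reporter units, harvested 24 h post-dose. DMSO served as reference for bidirectional curve fitting.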

[16] = ATG_M_19_TRANS: Attagene TRANS-FACTORIAL HepG2 Assay for M19 Transcription Factor (Internal Marker) (AID 2282974; active = hit-call score of the fitted dose curve at least 0.9, where 1 is the maximum); conditions: HepG2 Attagene TRANS-FACTORIAL M19 internal marker reporter
Method in brief: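 HepG2 cells transiently transfected with multiple GAL4-UAS reporter transcription units were exposed to chemicals for 24 h. Reporter mRNA was read by RT-PCR, 6-FAM primer extension, HpaI digestion and capillary electrophoresis; gain of signal fitted relative to DMSO.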

[17] = ATG_GAL4_TRANS: Attagene TRANS-FACTORIAL HepG2 Assay for GAL4 (Internal Marker) (AID 2282976; active = hit-call score of the fitted dose curve at least 0.9, where 1 is the maximum); conditions: HepG2 Attagene TRANS GAL4 internal marker reporter
Method in brief: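 Background-control readout: GAL4-UAS reporter transcript in transiently transfected HepG2 cells after 24 h compound exposure. Measured by RT-PCR, 6-FAM primer extension, HpaI digest and capillary electrophoresis; gain-of-signal fit versus DMSO.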

[18] = ATG_PBREM_CIS: Attagene CIS-FACTORIAL HepG2 Assay for human Phenobarbital-responsive Enhancer Module (PBREM) (AID 2282955); conditions: HepG2 PBREM cis-reporter, Attagene multiplexed transcription; actives raise or lower the signal
Method in brief: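 HepG2 cells transiently transfected with multiple cis-regulated reporter transcription units; endogenous factor activity at the PBREM element measured as reporter mRNA 24 h after dosing, via RT-PCR and capillary electrophoresis of fluorescent fragments; bidirectional fitting versus DMSO.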

[19] = biological target: Nuclear receptor subfamily 1 group I member 3 (Homo sapiens) (UniProt Q14994); test: ATG_CAR_TRANS: Attagene TRANS-FACTORIAL HepG2 Assay for human Constitutive Androstane Receptor (CAR) (AID 2282969; active = hit-call score of the fitted dose curve at least 0.9, where 1 is the maximum;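 note: activators raise reporter mRNA above DMSO so AC50 marks induction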); conditions: HepG2 Attagene TRANS-FACTORIAL CAR reporter
Method in brief: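 Readout is reporter mRNA induction, quantified by fluorescent primer extension and capillary electrophoresis after RT-PCR. Cells were HepG2 transiently carrying chimeric NR-Gal4 constructs with GAL4-UAS reporters, treated for 24 h; activity scored upward from DMSO.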

[20] = biological target: Steroid hormone receptor ERR1 (Homo sapiens) (UniProt P11474); test: ATG_ERRa_TRANS: Attagene TRANS-FACTORIAL HepG2 Assay for human Estrogen-Related Receptor alpha (ERRa) (AID 2282971; active = hit-call score of the fitted dose curve at least 0.9, where 1 is the maximum); conditions: HepG2 Attagene TRANS reporter, ERRa transactivation
Method in brief: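 HepG2 cells transiently transfected with GAL4-UAS reporter units and chimeric NR-Gal4 constructs; after 24 hour compound incubation, reporter mRNA quantified by RT-PCR, fluorescent labelling and capillary electrophoresis, gain of signal versus DMSO.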

Measured: AC50

Sequence of Paired box protein Pax-6 (Homo sapiens) (P26367 whole entry, looked up): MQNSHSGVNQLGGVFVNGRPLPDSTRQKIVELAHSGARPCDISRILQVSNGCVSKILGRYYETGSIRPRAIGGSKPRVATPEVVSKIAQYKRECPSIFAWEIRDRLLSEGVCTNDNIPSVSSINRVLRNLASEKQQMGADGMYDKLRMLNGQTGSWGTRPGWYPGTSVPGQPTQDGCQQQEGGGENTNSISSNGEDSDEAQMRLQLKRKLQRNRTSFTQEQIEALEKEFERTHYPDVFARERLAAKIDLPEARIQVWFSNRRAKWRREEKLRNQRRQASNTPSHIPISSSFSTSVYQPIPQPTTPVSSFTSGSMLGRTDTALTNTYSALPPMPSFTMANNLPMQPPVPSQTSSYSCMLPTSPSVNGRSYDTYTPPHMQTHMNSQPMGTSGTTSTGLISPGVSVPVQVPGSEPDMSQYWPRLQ
Sequence of Estrogen receptor (Homo sapiens) (P03372 whole entry, looked up, the tested form may be a part): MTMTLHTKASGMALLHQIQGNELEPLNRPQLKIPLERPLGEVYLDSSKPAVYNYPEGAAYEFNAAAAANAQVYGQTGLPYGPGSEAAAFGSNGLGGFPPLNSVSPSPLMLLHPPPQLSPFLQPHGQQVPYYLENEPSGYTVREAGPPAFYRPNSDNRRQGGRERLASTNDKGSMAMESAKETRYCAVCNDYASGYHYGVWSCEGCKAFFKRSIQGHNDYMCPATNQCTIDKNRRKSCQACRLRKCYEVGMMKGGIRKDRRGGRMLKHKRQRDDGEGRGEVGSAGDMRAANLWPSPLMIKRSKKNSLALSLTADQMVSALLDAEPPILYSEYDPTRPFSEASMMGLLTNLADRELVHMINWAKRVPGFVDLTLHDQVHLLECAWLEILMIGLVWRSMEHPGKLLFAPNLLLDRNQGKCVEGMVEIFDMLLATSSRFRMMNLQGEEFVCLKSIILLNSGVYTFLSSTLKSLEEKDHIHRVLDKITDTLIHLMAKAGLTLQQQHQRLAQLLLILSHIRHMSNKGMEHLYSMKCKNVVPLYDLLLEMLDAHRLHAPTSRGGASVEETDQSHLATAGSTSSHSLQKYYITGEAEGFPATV
Sequence of X-box-binding protein 1 (Homo sapiens) (P17861 whole entry, looked up, the tested form may be a part): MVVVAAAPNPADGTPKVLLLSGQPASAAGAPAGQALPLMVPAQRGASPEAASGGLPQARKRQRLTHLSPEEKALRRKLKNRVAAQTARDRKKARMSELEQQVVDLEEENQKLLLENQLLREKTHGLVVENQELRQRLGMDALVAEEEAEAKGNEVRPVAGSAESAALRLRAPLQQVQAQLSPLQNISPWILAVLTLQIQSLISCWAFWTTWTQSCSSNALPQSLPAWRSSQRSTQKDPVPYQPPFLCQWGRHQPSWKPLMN
Sequence of Transcription factor Sp1 (Homo sapiens) (P08047 whole entry, looked up): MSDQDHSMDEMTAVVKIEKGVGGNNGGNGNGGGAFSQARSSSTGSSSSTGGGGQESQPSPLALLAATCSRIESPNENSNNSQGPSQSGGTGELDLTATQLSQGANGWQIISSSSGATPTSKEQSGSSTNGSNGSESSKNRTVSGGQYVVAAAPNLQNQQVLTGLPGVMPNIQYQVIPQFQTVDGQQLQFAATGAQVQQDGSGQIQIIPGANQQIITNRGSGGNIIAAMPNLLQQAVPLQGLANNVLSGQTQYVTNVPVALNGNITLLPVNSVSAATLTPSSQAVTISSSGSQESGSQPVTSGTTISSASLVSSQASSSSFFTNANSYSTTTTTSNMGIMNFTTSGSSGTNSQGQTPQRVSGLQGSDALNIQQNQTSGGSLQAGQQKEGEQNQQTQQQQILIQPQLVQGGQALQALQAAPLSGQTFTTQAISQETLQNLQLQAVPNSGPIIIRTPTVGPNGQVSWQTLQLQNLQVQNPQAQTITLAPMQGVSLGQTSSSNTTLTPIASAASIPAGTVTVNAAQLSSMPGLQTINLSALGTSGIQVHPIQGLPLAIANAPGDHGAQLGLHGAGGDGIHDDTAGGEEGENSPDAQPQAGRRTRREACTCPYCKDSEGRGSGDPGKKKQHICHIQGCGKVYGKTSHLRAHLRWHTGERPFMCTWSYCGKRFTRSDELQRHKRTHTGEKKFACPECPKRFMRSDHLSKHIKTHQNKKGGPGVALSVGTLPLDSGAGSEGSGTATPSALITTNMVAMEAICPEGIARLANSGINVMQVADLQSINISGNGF
Sequence of Signal transducer and activator of transcription 3 (Homo sapiens) (P40763 whole entry, looked up): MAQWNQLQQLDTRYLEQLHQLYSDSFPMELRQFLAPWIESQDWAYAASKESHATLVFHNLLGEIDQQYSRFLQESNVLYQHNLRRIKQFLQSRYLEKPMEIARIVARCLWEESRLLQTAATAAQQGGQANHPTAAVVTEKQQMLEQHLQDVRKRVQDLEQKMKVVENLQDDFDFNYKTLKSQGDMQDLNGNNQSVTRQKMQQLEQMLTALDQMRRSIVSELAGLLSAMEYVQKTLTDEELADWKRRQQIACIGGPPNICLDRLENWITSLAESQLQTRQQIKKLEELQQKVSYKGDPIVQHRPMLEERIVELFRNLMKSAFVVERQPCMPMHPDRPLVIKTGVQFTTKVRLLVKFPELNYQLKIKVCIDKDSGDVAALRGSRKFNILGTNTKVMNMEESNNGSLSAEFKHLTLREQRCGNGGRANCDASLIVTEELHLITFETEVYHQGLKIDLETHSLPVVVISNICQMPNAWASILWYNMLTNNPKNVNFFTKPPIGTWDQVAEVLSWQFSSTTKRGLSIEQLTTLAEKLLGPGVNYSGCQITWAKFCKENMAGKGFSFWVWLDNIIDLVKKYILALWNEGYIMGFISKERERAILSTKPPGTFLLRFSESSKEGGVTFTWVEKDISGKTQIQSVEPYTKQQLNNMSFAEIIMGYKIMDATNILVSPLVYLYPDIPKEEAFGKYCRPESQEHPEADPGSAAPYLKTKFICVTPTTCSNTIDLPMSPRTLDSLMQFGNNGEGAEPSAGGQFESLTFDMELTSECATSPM
Sequence of Nuclear receptor subfamily 1 group I member 3 (Homo sapiens) (Q14994 whole entry, looked up, the tested form may be a part): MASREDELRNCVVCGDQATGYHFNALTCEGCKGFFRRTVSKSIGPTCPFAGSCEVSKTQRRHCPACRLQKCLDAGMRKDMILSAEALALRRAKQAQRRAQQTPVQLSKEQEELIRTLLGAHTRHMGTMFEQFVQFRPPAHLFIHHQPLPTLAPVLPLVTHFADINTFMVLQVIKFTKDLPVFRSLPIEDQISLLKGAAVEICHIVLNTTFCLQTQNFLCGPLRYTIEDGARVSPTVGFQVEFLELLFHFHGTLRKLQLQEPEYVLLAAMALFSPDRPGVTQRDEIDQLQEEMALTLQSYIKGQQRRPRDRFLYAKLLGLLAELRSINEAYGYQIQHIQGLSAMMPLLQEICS
Sequence of Steroid hormone receptor ERR1 (Homo sapiens) (P11474 whole entry, looked up, the tested form may be a part): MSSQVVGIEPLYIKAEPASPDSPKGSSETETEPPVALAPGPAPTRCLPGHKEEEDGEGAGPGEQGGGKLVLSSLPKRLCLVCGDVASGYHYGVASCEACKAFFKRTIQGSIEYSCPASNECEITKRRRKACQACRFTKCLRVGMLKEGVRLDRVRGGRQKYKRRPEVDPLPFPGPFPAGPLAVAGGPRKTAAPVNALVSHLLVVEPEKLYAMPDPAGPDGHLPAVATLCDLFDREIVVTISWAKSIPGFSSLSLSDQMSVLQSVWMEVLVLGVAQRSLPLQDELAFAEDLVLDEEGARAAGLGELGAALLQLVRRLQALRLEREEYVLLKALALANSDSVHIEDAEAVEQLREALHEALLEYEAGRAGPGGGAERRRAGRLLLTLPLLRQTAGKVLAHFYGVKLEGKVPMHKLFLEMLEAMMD

CC1=CCC2CC1C2(C)C (stereo not drawn)
active: [2] 37.2 µM
not listed: [18] | [19] | [20]
inactive: all other assays above

C=Cc1ccc(OC(C)=O)cc1
active: [14] 31.6 µM | [15] 53.7 µM
not listed: [1] | [8] | [17] | [20]
inactive: all other assays above

Oc1c(Cl)cc(Cl)c(Cl)c1Cl
active: [1] 82.6 µM | [2] 26.5 µM | [3] 21.9 µM | [4] 43.4 µM | [9] 61.5 µM | [13] 59.8 µM
not listed: [16] | [17] | [18] | [19] | [20]
inactive: all other assays above

Nc1ccc(Cl)c(N)c1
not listed: [18] | [19] | [20]
inactive: all other assays above

Cc1c(C(=O)c2c[nH]n(C)c2=O)ccc(S(C)(=O)=O)c1C1=NOCC1
active: [2] 14.4 µM
not listed: [1] | [7] | [14] | [17] | [19] | [20]
inactive: all other assays above

O=C(O)CCCC(=O)O
not listed: [1] | [13] | [16] | [17] | [19] | [20]
inactive: all other assays above

N#CC1(N)CCCCC1
not listed: [1] | [3] | [8] | [14] | [17] | [19] | [20]
inactive: all other assays above

COC(Cc1ccccc1)OC
not listed: [1] | [2] | [3] | [8] | [17] | [20]
inactive: all other assays above

COCC(=O)O
not listed: [17] | [18] | [19] | [20]
inactive: all other assays above

COc1ccc(C(=O)/C(Br)=C\C(=O)O)cc1
active: [4] 32.5 µM | [6] 59 µM | [13] 35.7 µM
not listed: [1] | [2] | [3] | [16] | [17] | [19]
inactive: all other assays above

CCCCCC[C@@H](O)C/C=C\CCCCCCCC(=O)OCC(O)CO (stereo partly drawn)
active: [1] 134 µM | [3] 11 µM | [6] 190 µM | [7] 122 µM | [9] 150 µM | [11] 164 µM | [15] 175 µM
not listed: [18] | [19] | [20]
inactive: all other assays above

Cc1ccccc1CCO
active: [2] 26.6 µM
not listed: [10] | [14] | [17] | [18] | [19] | [20]
inactive: all other assays above

CC1(C)C(=O)N(CO)C(=O)N1CO
active: [2] 27.8 µM
not listed: [14] | [16] | [18] | [19] | [20]
inactive: all other assays above

CCCCc1ccc(Cl)cc1
not listed: [8] | [16] | [18] | [19] | [20]
inactive: all other assays above

CC(c1cc(C(C)(C)C)cc(C(C)(C)C)c1O)c1cc(C(C)(C)C)cc(C(C)(C)C)c1O
active: [2] 0.078 µM
not listed: [7] | [10] | [14] | [16] | [17] | [18] | [19] | [20]
inactive: all other assays above

Cc1cc(=O)[nH]c(=O)[nH]1
active: [2] 24.8 µM
not listed: [6] | [10] | [14] | [16] | [18] | [19] | [20]
inactive: all other assays above

CC(=O)C(C)C
not listed: [10] | [18] | [19] | [20]
inactive: all other assays above

CC/C=C\C/C=C\C/C=C\CCCCCCCC(=O)OC
active: [2] 7.37 µM | [6] 128 µM | [10] 64.9 µM | [12] 100 µM
not listed: [4] | [18] | [19] | [20]
inactive: all other assays above
